# Screening data (PubChem)
# An excerpt weighted towards active compounds, which were near 7.9% of everything screened.
# HT1080NT lethal: qHTS for induction of synthetic lethality in tumor cells producing 2HG: qHTS for the HT-1080-NT fibrosarcoma cell line; HT-1080-NT fibrosarcoma viability, CellTiter-Glo ATP luminescence, 48 h; Potency, µM (top dose mostly 46.1 µM), for inactives: top-dose activity, negative = less viability, hits mostly cytotoxic; 360,000 compounds, 1.6% hits; AID 686970, 2013;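 further: NT is the 2HG producing partner of a matched IDH1 knockdown line; 0% = DMSO-treated cells and -100% = media-only wells without cells; nearly all actives have a fitted effect of over 55% in size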
#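 Viability by CellTiter-Glo luminescence after 48 h compound exposure at 37C of HT-1080-NT cells (750/well, RPMI, 5% FBS). % activity scaled between DMSO wells and medium-only wells, then curve-fitted and categorized by curve class.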
# KB-3-1 cytotox: qHTS assay for MDR1-selective chemotherapeutics: Primary screen using the parental adenocarcinoma cell KB-3-1; KB-3-1 viability, CellTiter-Glo ATP luminescence, 72 h; Potency, µM (highest dose often 46.1 µM), usual class: cytotoxic; 400,000 compounds, 1.4% hits; AID 1347075, 2019; further: on the % scale 0 is the no-effect control and ±100 the full control effect; nearly all actives have a fitted effect of over 60% in size
#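 Viability of parental KB-3-1 cells, measured by CellTiter-Glo luminescence, followed a 72 h incubation at 37 °C with pinned compounds in phenol-red-free DMEM containing 10% FBS.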
# HT1080 IDH1KD tx: qHTS for induction of synthetic lethality in tumor cells producing 2HG: qHTS for the HT-1080-IDH1KD cell line | HT-1080 IDH1 knockdown viability, ATP luminescence, 48 h | Potency, µM (doses to about 46.1 µM), without a hit: at the top dose activity, negative = toxicity, usual class: cytotoxic | 360,000 compounds, 2% hits | AID 686971, 2013;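 further: 0% = DMSO wells and -100% = cell-free medium wells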
#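 IDH1KD HT-1080 cells, 750/well, RPMI + 5% FBS; compound pinned after 2 h settling; 48 h, 37 °C; CellTiter-Glo luminescence; % activity normalised to DMSO and no-cell wells; curves fitted, classed by r2 and efficacy.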
# MCF10A rereplic: A quantitative high throughput screen for small molecules that induce DNA re-replication in MCF 10a normal breast cells; MCF 10A DNA re-replication, Hoechst nuclear intensity, 48 h; Potency, µM (highest dose often 46.1 µM), without a hit: at the top dose activity, positive = re-replication, most hits filed as activators; 350,000 compounds, 2.9% hits; AID 624296, 2012; further: % of control where 0% means no effect; nearly all actives have a fitted effect of over 50% in size
# KB-V1 MDR tox: qHTS assay for MDR1-selective chemotherapeutics: Primary screen using the drug-selected MDR subline cells KB-V1; Potency, µM (doses to about 46.1 µM), actives largely listed as cytotoxic; KB-V1 MDR cells viability, CellTiter-Glo, 72 h; AID 1347076, 2019; 400,000 compounds, 3.4% hits; further: on the % scale 0 is the no-effect control and ±100 the full control effect; nearly all actives have a fitted effect of over 60% in size
#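 Potencies derive from concentration-effect curves fitted to normalized luminescence (CellTiter-Glo) of KB-V1 cells treated for 72 h at 37 degrees C in phenol-red-free DMEM containing 10% FBS.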
# SW480 rerep: A quantitative high throughput screen for small molecules that induce DNA re-replication in SW480 colon adenocarcinoma cells; SW480 DNA re-replication, Hoechst DNA content imaging, 48 h; Potency, µM (doses to about 46.1 µM), without a hit: at the highest dose re-replication activation, most hits filed as activators; 340,000 compounds, 1.8% hits; further: % of control where 0% means no effect; nearly all actives have a fitted effect of over 55% in size
#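 Readout is total intensity of Hoechst-stained nuclei, excited at 405 nm and collected at 500-530 nm. Compound treatment lasted 48 hr at 37 C in 5% CO2 before staining.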
# An asterisk follows results filed as active; i = inactive; ? = inconclusive; · = no result shown; [ ] = another dose, or the depositor's remark. The call rests on the fitted dose curve; in most records, active means well fitted curve in the direction sought with a large enough effect; inconclusive means small, poorly fitted or top-dose-only effect, or another doubt; inactive means no such curve, though single readings can be large; an effect the other way counts as inactive or inconclusive. Potency means the concentration at half of the fitted maximal effect.
SMILES,HT1080NT lethal,KB-3-1 cytotox,HT1080 IDH1KD tx,MCF10A rereplic,KB-V1 MDR tox,SW480 rerep
COc1ccc(S(=O)(=O)N2CCCCC2)cc1NC(=O)c1ccco1,-11%,i,-1%,0%,i,-1%
COc1ccc(NC(=O)CCN2CCN(S(=O)(=O)c3ccc(F)cc3)CC2)cc1,1%,i,14%,2%,i,-10%
Cc1ccc(NC(=O)Cn2nc(C)c(S(=O)(=O)N(C)C)c2C)cc1C,0%,i,-4%,5%,23µM*,1%
O=C(CCS(=O)(=O)c1ccc(Cl)cc1)Nc1nnc(-c2cccs2)o1,-28%,i,-17%,?,i,1.6µM*
CCCNCC(=O)Nc1cccc(S(=O)(=O)NC2=NCCCCC2)c1,-2%,i,18%,0%,i,2%
Cc1ccc(/C=N/NC(=O)c2n[nH]c3c2CCCC3)cc1,0.16µM*,?,0.13µM*,?,1.2µM*,0.73µM*
CN1CCN(C2Cc3ccccc3Sc3ccc(Cl)cc32)CC1 (stereo not given),-8%,i,4%,?,?,·
CCn1c(=O)cc(SCC(=O)NCc2ccc(C)o2)c2ccccc21,-29%,i,?,21µM*,?,-2%
O=C(Nc1ccn(Cc2c(F)c(F)cc(F)c2F)n1)c1ccc(COc2ccc(Cl)cc2Cl)o1,-24%,i,-26%,19%,8.2µM*,3%
CCN(CC)c1ccc(NC(=O)CN2C(=O)c3cccnc3Sc3ccccc32)c(C)c1,·,i,·,·,i,·
CC(C)(C)C1CCC(OCC(O)CN2CCN(Cc3ccccc3)CC2)CC1 (stereo not given),-22%,i,-13%,41%,i,15µM*
OC(CNC1CCCCCC1)COc1cccc2ccccc12 (stereo not given),21µM*,?,?,26%,21µM*,18µM*
Cc1ccc(NC(=O)N2N=C(c3ccc(F)cc3)CC2c2ccc(F)cc2)cc1 (stereo not given),-6%,i,-22%,6%,23µM*,5.2µM*
COC(=O)[C@]12CCCCC=C1N(Cc1ccc3c(c1)OCO3)C(=O)[C@H](CC(=O)NCCc1ccccc1OC)C2,?,i,12µM*,·,i,·
CCOC(=O)C1=C(C)NC(C)=C(C(=O)OCC)C1C(=O)OCC(=O)Nc1ccc(NC(C)=O)cc1,-1%,i,-3%,·,?,·
CC1(C(=O)NCc2ccccc2)Cc2c(-c3ccccc3)ccnc2O1 (stereo not given),?,21µM*,?,·,?,·
O=C(CSCc1ccc(Br)cc1)Nc1ccc(S(=O)(=O)N2CCOCC2)cc1,-24%,i,-22%,-4%,21µM*,-3%
O=C(COC(=O)/C=C/c1ccccc1)Nc1cc(C(F)(F)F)ccc1N1CCOCC1,-19%,i,-12%,-8%,i,5%
C[C@H]1CN([C@@H](C)CO)C(=O)CCCn2nncc2CO[C@@H]1CN(C)Cc1cccc(C(=O)O)c1,14%,i,28%,·,i,·
CN(C)c1ccc(/C=C/c2ccc3ccccc3[n+]2[O-])cc1,·,i,·,·,?,·
O=C(c1cccs1)c1no[n+]([O-])c1C(=O)c1cccs1,18µM*,?,?,12µM*,?,13µM*
CCCOc1ccc(CNC(=O)c2ccc(C)c(-n3c(C)nc4cccnc43)c2)cc1,·,i,·,·,i,·
CNC(=O)CC1C(=O)N(c2ccc(Cl)cc2)C(=S)N1NC(=O)c1cccc(F)c1 (stereo not given),0%,i,15%,3%,i,-17%
Cc1ccc2[nH]c(=O)c(CN(Cc3ccccc3)C(=S)NCCCN(C)C)cc2c1,18µM*,i,16µM*,?,i,?
COC(=O)c1ccc(N=C2S/C(=C\c3cc(C)n(-c4cccnc4)c3C)C(=O)N2C)cc1,-6%,?,0%,?,i,18µM*
SMILES,HT1080NT lethal,KB-3-1 cytotox,HT1080 IDH1KD tx,MCF10A rereplic,KB-V1 MDR tox,SW480 rerep
CCn1c(C(=O)NCCCc2ccccc2)cc2sccc21,2%,i,-10%,14%,?,0%
CCO/C=N/Nc1nc(C(F)(F)F)nc2c1cnn2Cc1ccccc1,-19%,i,-17%,18µM*,i,?
Cc1ccc(C)c(OCCC(=O)Nc2cccc(S(=O)(=O)NC3=NCCCCC3)c2)c1,3%,i,-9%,?,i,2%
CCOC1=C2[C@H](c3ccccc3)N(S(=O)(=O)c3ccc(C)cc3)C[C@H]2n2c(=O)n(-c3ccccc3)c(=O)n2C1,?,i,14%,·,i,·
COc1ccc(C(=O)Nc2ncccc2C)cc1S(=O)(=O)N1CCCc2ccccc21,1%,i,-5%,0%,?,-4%
COc1ccccc1N1CCN(C(=O)c2ccc3[nH]c(C)c(C)c3c2)CC1,1.5µM*,1.6µM*,1.3µM*,?,4.6µM*,2.3µM*
O=C(C[n+]1cc(-c2ccc(F)cc2)n2c1CCC2)Nc1nc(-c2ccc(F)cc2)cs1,4%,?,6%,?,i,-8%
O=C1[C@@H]2Cc3c([nH]c4ccccc34)[C@@H](c3ccccc3)N2C(=O)[C@@H]2Cc3c([nH]c4ccccc34)[C@@H](c3ccccc3)N12,·,·,·,?,·,23µM*
Cc1ccccc1OCc1nnc(SCc2cc(=O)[nH]c3ccccc23)n1-c1ccccc1,-20%,?,-19%,?,16µM*,?
CCCn1ccc2c(OCC(=O)Nc3ccccc3C(=O)OCC)cccc2c1=O,·,i,·,·,i,·
CCN(CC)S(=O)(=O)c1ccc(N/N=C/c2cc(OC)ccc2O)nc1,8.2µM*,?,4.6µM*,?,?,?
Cc1ccc(C(=O)c2ccccc2C(=O)OCC(=O)Nc2ccc(SC(F)F)cc2)cc1,-16%,i,?,?,12µM*,22%
CC(C)(C)c1nc(SCC(=O)Nc2nc3c(s2)CCCC3)c2ccccc2n1,?,i,1.4µM*,2%,?,-6%
NC(=O)c1ccc(Oc2ccc3c(c2)CCC3)c([N+](=O)[O-])c1,?,i,?,15%,i,3%
O=C(CCn1cnc2ccccc21)N/N=C/c1ccccc1O,?,?,?,?,i,8.2µM*
O=C1C2=C(Nc3ccccc3SC2c2ccc(C(F)(F)F)cc2)c2ccccc21 (stereo not given),·,?,·,·,16µM*,·
